# Assay results reported in the supplement of paper PMC8728848.
# This is one part of a sample in which the strongest signals are shown more often than they occur.
# B1: Gal 7 (Homo sapiens) (protein)
# chain: MSNVPHKSSLPEGIRPGTVLRIRGLVPPNASRFHVNLLCGEEGGSDAALHFNPRLDTSEVVFNSKEGGSWGREERGPGVPFGRGQPFEVLIIASDDGFKAVVGDAQYHHFRHRLPLARVRLVEVGGDVQLDSVRIF
# Tests used:
# Test in all cases: glycan array binding signal (z-score within array); higher = stronger binding
# Conditions in all cases: glycan notation: IUPAC condensed, linker removed
# [1] = biological target: Gal(b1-4)GlcNAc(b1-3)Gal(b1-4)GlcNAc(b1-3)Gal(b1-4)GlcNAc(b1-2)[Gal(b1-4)GlcNAc(b1-3)Gal(b1-4)GlcNAc(b1-3)Gal(b1-4)GlcNAc(b1-6)]Man(a1-6)[Gal(b1-4)GlcNAc(b1-3)Gal(b1-4)GlcNAc(b1-3)Gal(b1-4)GlcNAc(b1-2)Man(a1-3)]Man(b1-4)GlcNAc(b1-4)[Fuc(a1-6)]GlcNAc
# Procedure, shortened: (§1)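 Glycan array data came from 3228 arrays in the Consortium for Functional Glycomics database, and only arrays with an available protein sequence were kept. Glycan names were put into IUPAC-condensed notation, and columns mapping to the same glycan were averaged. The binding signal is a within-array Z-score, averaged across arrays of one protein sequence run at different concentrations or buffers and across linkers. A negative Z-score can be read as non-binding.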
# [2] = biological target: Gal(b1-4)GlcNAc(b1-3)Gal(b1-4)GlcNAc(b1-3)Gal(b1-4)GlcNAc(b1-3)Gal(b1-4)GlcNAc(b1-2)[Gal(b1-4)GlcNAc(b1-3)Gal(b1-4)GlcNAc(b1-3)Gal(b1-4)GlcNAc(b1-3)Gal(b1-4)GlcNAc(b1-6)]Man(a1-6)[Gal(b1-4)GlcNAc(b1-3)Gal(b1-4)GlcNAc(b1-3)Gal(b1-4)GlcNAc(b1-3)Gal(b1-4)GlcNAc(b1-2)Man(a1-3)]Man(b1-4)GlcNAc(b1-4)[Fuc(a1-6)]GlcNAc
# Procedure, shortened: as §1
# [3] = biological target: Gal(b1-4)GlcNAc(b1-3)Gal(b1-4)GlcNAc(b1-3)Gal(b1-4)GlcNAc(b1-3)Gal(b1-4)GlcNAc(b1-3)Gal(b1-4)GlcNAc(b1-2)Man(a1-3)[Gal(b1-4)GlcNAc(b1-3)Gal(b1-4)GlcNAc(b1-3)Gal(b1-4)GlcNAc(b1-3)Gal(b1-4)GlcNAc(b1-3)Gal(b1-4)GlcNAc(b1-2)Man(a1-6)]Man(b1-4)GlcNAc(b1-4)GlcNAc
# Procedure, shortened: as §1
# [4] = biological target: Gal(b1-4)GlcNAc(b1-3)Gal(b1-4)GlcNAc(b1-3)Gal(b1-4)GlcNAc(b1-3)Gal(b1-4)GlcNAc(b1-3)Gal(b1-4)GlcNAc(b1-2)Man(a1-3)[Gal(b1-4)GlcNAc(b1-3)Gal(b1-4)GlcNAc(b1-3)Gal(b1-4)GlcNAc(b1-3)Gal(b1-4)GlcNAc(b1-3)Gal(b1-4)GlcNAc(b1-2)Man(a1-6)]Man(b1-4)GlcNAc(b1-4)[Fuc(a1-6)]GlcNAc
# Procedure, shortened: as §1
# [5] = biological target: Gal(b1-4)GlcNAc(b1-3)Gal(b1-4)GlcNAc(b1-3)Gal(b1-4)GlcNAc(b1-3)Gal(b1-4)GlcNAc(b1-3)Gal(b1-4)GlcNAc(b1-2)[Gal(b1-4)GlcNAc(b1-3)Gal(b1-4)GlcNAc(b1-3)Gal(b1-4)GlcNAc(b1-3)Gal(b1-4)GlcNAc(b1-3)Gal(b1-4)GlcNAc(b1-6)]Man(a1-6)[Gal(b1-4)GlcNAc(b1-3)Gal(b1-4)GlcNAc(b1-3)Gal(b1-4)GlcNAc(b1-3)Gal(b1-4)GlcNAc(b1-3)Gal(b1-4)GlcNAc(b1-2)Man(a1-3)]Man(b1-4)GlcNAc(b1-4)[Fuc(a1-6)]GlcNAc
# Procedure, shortened: as §1
# [6] = biological target: Gal(b1-4)GlcNAc(b1-3)Gal(b1-4)GlcNAc(b1-3)GalNAc
# Procedure, shortened: as §1
# Gal3S(b1-3)GalNAc = biological target: Gal3S(b1-3)GalNAc
# Procedure, shortened: as §1
# Gal3S(b1-4)Glc6S = biological target: Gal3S(b1-4)Glc6S
# Procedure, shortened: as §1
# [7] = biological target: Gal3S(b1-4)[Fuc(a1-3)]GlcNAc
# Procedure, shortened: as §1
# Gal6S(b1-3)GlcNAc = biological target: Gal6S(b1-3)GlcNAc
# Procedure, shortened: as §1
# [8] = biological target: GalNAc(b1-3)Gal(a1-6)Gal(b1-4)Glc
# Procedure, shortened: as §1
# GlcA(b1-6)Gal = biological target: GlcA(b1-6)Gal
# Procedure, shortened: as §1
# [9] = biological target: GlcNAc(b1-2)Man(a1-3)[GlcNAc(b1-2)Man(a1-6)]Man(b1-4)GlcNAc(b1-4)GlcNAc
# Procedure, shortened: as §1
# [10] = biological target: GlcNAc(b1-2)[GlcNAc(b1-4)]Man(a1-3)[GlcNAc(b1-4)][GlcNAc(b1-2)Man(a1-6)]Man(b1-4)GlcNAc(b1-4)GlcNAc
# Procedure, shortened: as §1
# [11] = biological target: GlcNAc(b1-2)[GlcNAc(b1-4)]Man(a1-3)[GlcNAc(b1-4)][GlcNAc(b1-2)[GlcNAc(b1-6)]Man(a1-6)]Man(b1-4)GlcNAc(b1-4)GlcNAc
# Procedure, shortened: as §1
# [12] = biological target: GlcNAc(b1-2)[GlcNAc(b1-6)]Man(a1-6)[GlcNAc(b1-2)Man(a1-3)]Man(b1-4)GlcNAc(b1-4)GlcNAc
# Procedure, shortened: as §1
# [13] = biological target: GlcNAc(b1-3)Gal(b1-4)GlcNAc(b1-3)Gal(b1-4)GlcNAc(b1-3)Gal(b1-4)GlcNAc(b1-2)[GlcNAc(b1-3)Gal(b1-4)GlcNAc(b1-3)Gal(b1-4)GlcNAc(b1-3)Gal(b1-4)GlcNAc(b1-6)]Man(a1-6)[GlcNAc(b1-3)Gal(b1-4)GlcNAc(b1-3)Gal(b1-4)GlcNAc(b1-3)Gal(b1-4)GlcNAc(b1-2)Man(a1-3)]Man(b1-4)GlcNAc(b1-4)[Fuc(a1-6)]GlcNAc
# Procedure, shortened: as §1
# [14] = biological target: GlcNAc(b1-3)Gal(b1-4)GlcNAc(b1-3)Gal(b1-4)GlcNAc(b1-3)Gal(b1-4)GlcNAc(b1-3)Gal(b1-4)GlcNAc(b1-2)Man(a1-3)[GlcNAc(b1-3)Gal(b1-4)GlcNAc(b1-3)Gal(b1-4)GlcNAc(b1-3)Gal(b1-4)GlcNAc(b1-3)Gal(b1-4)GlcNAc(b1-2)Man(a1-6)]Man(b1-4)GlcNAc(b1-4)[Fuc(a1-6)]GlcNAc
# Procedure, shortened: as §1
# [15] = biological target: GlcNAc(b1-3)Gal(b1-4)GlcNAc(b1-3)Gal(b1-4)GlcNAc(b1-3)Gal(b1-4)GlcNAc(b1-3)Gal(b1-4)GlcNAc(b1-2)[GlcNAc(b1-3)Gal(b1-4)GlcNAc(b1-3)Gal(b1-4)GlcNAc(b1-3)Gal(b1-4)GlcNAc(b1-3)Gal(b1-4)GlcNAc(b1-6)]Man(a1-6)[GlcNAc(b1-3)Gal(b1-4)GlcNAc(b1-3)Gal(b1-4)GlcNAc(b1-3)Gal(b1-4)GlcNAc(b1-3)Gal(b1-4)GlcNAc(b1-2)Man(a1-3)]Man(b1-4)GlcNAc(b1-4)[Fuc(a1-6)]GlcNAc
# Procedure, shortened: as §1
# [16] = biological target: GlcNAc(b1-3)[GlcNAc(b1-6)]GlcNAc
# Procedure, shortened: as §1
# [17] = biological target: Man(a1-2)Man(a1-2)Man(a1-3)[Man(a1-2)Man(a1-6)[Man(a1-3)]Man(a1-6)]Man(b1-4)GlcNAc(b1-4)GlcNAc
# Procedure, shortened: as §1
# [18] = biological target: Man(a1-2)Man(a1-6)[Man(a1-3)]Man(a1-6)[Man(a1-2)Man(a1-2)Man(a1-3)]Man(b1-4)GlcNAc(b1-4)GlcNAc
# Procedure, shortened: as §1
# [19] = biological target: Man(a1-3)[Man(a1-6)]Man(a1-6)[Man(a1-2)Man(a1-3)]Man(b1-4)GlcNAc(b1-4)GlcNAc
# Procedure, shortened: as §1
# [20] = biological target: Neu5Ac(a2-3)Gal(b1-3)[Fuc(a1-4)]GlcNAc(b1-3)Gal(b1-4)[Fuc(a1-3)]GlcNAc
# Procedure, shortened: as §1
# [21] = biological target: Neu5Ac(a2-3)Gal(b1-4)GlcNAc(b1-2)Man(a1-3)[GlcNAc(b1-2)Man(b1-4)GlcNAc(b1-2)Man(a1-6)]Man(b1-4)GlcNAc(b1-4)GlcNAc
# Procedure, shortened: as §1
# [22] = biological target: Neu5Ac(a2-3)Gal(b1-4)GlcNAc(b1-3)Gal(b1-4)GlcNAc(b1-3)GalNAc
# Procedure, shortened: as §1
# [23] = biological target: Neu5Ac(a2-3)Gal(b1-4)[Fuc(a1-3)]GlcNAc
# Procedure, shortened: as §1
# [24] = biological target: Neu5Ac(a2-3)[GalNAc(b1-4)]Gal(b1-4)GlcNAc
# Procedure, shortened: as §1
# [25] = biological target: Neu5Ac(a2-6)Gal(b1-4)GlcNAc(b1-2)[Neu5Ac(a2-6)Gal(b1-4)GlcNAc(b1-6)]Man(a1-6)[Neu5Ac(a2-6)Gal(b1-4)GlcNAc(b1-2)Man(a1-3)][GlcNAc(b1-4)]Man(b1-4)GlcNAc(b1-4)GlcNAc
# Procedure, shortened: as §1
# [26] = biological target: Neu5Ac(a2-8)Neu5Ac(a2-8)Neu5Ac(a2-3)Gal(b1-4)Glc
# Procedure, shortened: as §1
binder,measurement,setting,value
B1,glycan array binding signal (z-score),[1],4.93
same,glycan array binding signal (z-score),[2],5.2
same,glycan array binding signal (z-score),[3],4.95
same,glycan array binding signal (z-score),[4],4.93
same,glycan array binding signal (z-score),[5],5.14
same,glycan array binding signal (z-score),[6],-0.127
same,glycan array binding signal (z-score),Gal3S(b1-3)GalNAc,0.538
same,glycan array binding signal (z-score),Gal3S(b1-4)Glc6S,2.04
same,glycan array binding signal (z-score),[7],-0.312
same,glycan array binding signal (z-score),Gal6S(b1-3)GlcNAc,-0.324
same,glycan array binding signal (z-score),[8],-0.319
same,glycan array binding signal (z-score),GlcA(b1-6)Gal,-0.332
same,glycan array binding signal (z-score),[9],-0.324
same,glycan array binding signal (z-score),[10],-0.311
same,glycan array binding signal (z-score),[11],-0.33
same,glycan array binding signal (z-score),[12],-0.2
same,glycan array binding signal (z-score),[13],5.04
same,glycan array binding signal (z-score),[14],4.94
same,glycan array binding signal (z-score),[15],5.06
same,glycan array binding signal (z-score),[16],-0.33
same,glycan array binding signal (z-score),[17],-0.333
same,glycan array binding signal (z-score),[18],-0.185
same,glycan array binding signal (z-score),[19],-0.158
same,glycan array binding signal (z-score),[20],-0.197
same,glycan array binding signal (z-score),[21],-0.355
same,glycan array binding signal (z-score),[22],-0.259
same,glycan array binding signal (z-score),[23],-0.305
same,glycan array binding signal (z-score),[24],-0.248
same,glycan array binding signal (z-score),[25],-0.274
same,glycan array binding signal (z-score),[26],-0.015
